Records with an inconclusive call do not appear. Activity calls are given as the source filed them. Unless noted, calls come from the whole dose curve; as a rule, active = well fitted curve in the direction sought with a large enough effect in the repeat runs; inconclusive = weak or mixed curves; inactive = no such curve, though single readings can be large; an effect the other way counts as inactive or inconclusive.
Tests used:
[1] = target: Estrogen receptor (Homo sapiens) (UniProt P03372); assay: qHTS assay to identify small molecule antagonists of the estrogen receptor alpha (ER-alpha) signaling pathway using the BG1 cell line in the presence of 0.1 nM 17-beta-estradiol (AID 1259244); note: nearly all actives have a fitted effect of over 50% in size
Method in brief: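 Quantitative high-throughput screen in VM7Luc4E2 cells: compound plus 0.1 nM E2 (final), 22 h, 37C, 5% CO2; ONE-Glo added, 30 min room temperature, luminescence measured.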

[2] = qHTS assay to identify small molecule HDAC inhibitors (AID 1259364); note: top concentration of the series differs between compounds; nearly all actives have a fitted effect of over 45% in size
Method in brief: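 Endogenous HDAC class I/II activity was measured in wild-type HCT-116 cells by HDAC-Glo luminescence after 2 h compound treatment.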

[3] = qHTS assay to identify small molecule HDAC inhibitors - cell viability counter screen (AID 1259365); note: series mostly up to about 92 µM; nearly all actives have a fitted effect of over 50% in size
Method in brief: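 Following a 2hr exposure of overnight-plated wild-type HCT-116 cells to DMSO-delivered compounds, CellTiter-Glo was added and luminescence recorded after 30min at room temperature.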

[4] = qHTS assay to identify small molecule agonists of the sonic hedgehog signaling (Shh) pathway - cell viability counter screen (AID 1259366); note: nearly all actives have a fitted effect of over 50% in size
Method in brief: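 After a 4hr attachment at 37C, NIH/3T3 cells bearing an integrated Gli1-driven luciferase reporter were dosed with compounds. Treatment lasted 24hr, with the final hour including CellTiter-Fluor for a fluorescence viability measurement.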

[5] = qHTS assay to identify small molecule antagonists of the sonic hedgehog signaling (Shh) pathway - cell viability counter screen (AID 1259367); note: nearly all actives have a fitted effect of over 55% in size
Method in brief: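 Seed 3T3 Gli1-Luc cells at 2,000 per well; incubate 4 hr; add compound in DMSO, then conditioned medium; incubate at 37C with 5% CO2; add CellTiter-Fluor after 23 hr; read fluorescence 1 hr later.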

[6] = qHTS assay to identify small molecule agonists of the sonic hedgehog signaling (Shh) pathway (AID 1259368; calls by dose curve;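 note: NIH/3T3-derived 3T3Gli1-Luc cells carrying a stable Gli1-driven firefly luciferase reporter; series mostly up to about 92 µM; nearly all actives have a fitted effect of over 15% in size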)
Method in brief: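 Luminescent signal was taken as a measure of Gli1-controlled luciferase expression in stably transfected NIH/3T3-derived cells that had been treated for 24 hr with compounds delivered in DMSO.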

[7] = qHTS assay to identify small molecule antagonists of the sonic hedgehog signaling (Shh) pathway (AID 1259369; calls by dose curve; note: nearly all actives have a fitted effect of over 45% in size)
Method in brief: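 Screening used 3T3Gli1-Luc cells at 2,000 per well, compounds delivered in DMSO, and conditioned medium as agonist stimulus; plates incubated 24hr at 37 C and 5% CO2 before a 30min luciferase step.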

[8] = target: Estrogen receptor beta (Homo sapiens) (UniProt Q92731); assay: qHTS assay to identify small molecule agonists of the estrogen receptor beta (ER-beta) signaling pathway (AID 1259377; active = well fitted activation curve with a large enough effect in the signal ratio in the repeat runs, not every such curve was filed as active; the % refers to the signal ratio)
Method in brief: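 In HEK293T cells bearing a UAS-beta-lactamase reporter under ER-beta control, DMSO-delivered compounds were incubated for 16 hr at 37C. Activity was detected as fluorescence 2 hours after LiveBLAzer B/G FRET substrate addition.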

[9] = target: Estrogen receptor beta (Homo sapiens) (UniProt Q92731); assay: qHTS assay to identify small molecule antagonists of the estrogen receptor beta (ER-beta) signaling pathway (AID 1259378; active = well fitted inhibition curve with a large enough effect in the signal ratio in the repeat runs, not every such curve was filed as active; the % refers to the signal ratio)
Method in brief: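 ER-beta-UAS-bla HEK293T cells in 2% charcoal-stripped FBS medium treated with compound plus 1nM final 17-beta-estradiol for 16 hr at 37C. Beta-lactamase reporter read by FRET substrate fluorescence after 2 hours at room temperature.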

[10] = qHTS assay to identify small molecule agonists of the androgen receptor (AR) signaling pathway in the presence of an antagonist - cell viability counter screen (AID 1259379);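 note: MDA-kb2 human breast cancer cells carrying an MMTV luciferase reporter; series mostly up to about 92 µM; nearly all actives have a fitted effect of over 25% in size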
Method in brief: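 In MDA-kb2 cells (human breast carcinoma, MMTV-luciferase), compounds at 15 concentrations plus 3.0uM nilutamide; 16 hr, 37C, 0% CO2; CellTiter-Fluor fluorescence read for viability.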

[11] = qHTS assay to identify small molecule agonists of the estrogen receptor beta (ER-beta) signaling pathway - cell viability counter screen (AID 1259380); note: nearly all actives have a fitted effect of over 30% in size
Method in brief: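 Viability of ER-beta-UAS-bla HEK293T cells was determined by CellTiter-Glo luminescence following 16 hr treatment with test compounds at 37C.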

[12] = qHTS assay to identify small molecule antagonists of the estrogen receptor beta (ER-beta) signaling pathway - cell viability counter screen (AID 1259382); note: series mostly up to about 92 µM; nearly all actives have a fitted effect of over 55% in size
Method in brief: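 Tox21 10K library tested in qHTS format on ER-beta-bla HEK293T cells stimulated with 1nM E2; 16 hr treatment at 37C. Same-well CellTiter-Glo luminescence served as the cell viability measure.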

[13] = target: Estrogen receptor (Homo sapiens) (UniProt P03372); assay: qHTS assay to identify small molecule agonists of the estrogen receptor alpha (ER-alpha) signaling pathway in the presence of an antagonist (AID 1259383; calls by dose curve; note: top concentration of the series differs between compounds; nearly all actives have a fitted effect of over 15% in size)
Method in brief: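 In VM7Luc4E2 cells, 4,000 per well, compounds at 15 concentrations were co-incubated 22hr at 37C with 10.0nM final ICI-182,780. Luminescence from the stably transfected 4×ERE-luciferase reporter was recorded 30min after ONE-Glo addition.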

[14] = qHTS assay to identify small molecule agonists or antagonists of the thyroid stimulating hormone receptor (TSHR) signaling pathway - wild type cell line counter screen (AID 1259384; calls by dose curve)
Method in brief: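 Wild-type Hek293 cells, 800/well, 18 h at 37C, then compound with Ro20-1724 for 30 min RT. cAMP by HTRF (cAMP-d2/anti-cAMP cryptate), 1 h RT, fluorescence read. 15 concentrations, triplicates.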

[15] = target: Thyrotropin receptor (Homo sapiens) (UniProt P16473); assay: qHTS assay to identify small molecule antagonists of the thyroid stimulating hormone receptor (TSHR) signaling pathway (AID 1259385; calls by dose curve; note: nearly all actives have a fitted effect of over 20% in size)
Method in brief: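 TSHR-HEK293 cells (800/well) plated 18 h, then compounds with Ro20-1724 and TSH at 1.5 ng/mL final, 30 min at room temperature. cAMP quantified by HTRF (cAMP-d2/anti-cAMP-cryptate, 1 h); 15 concentrations in triplicate.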

[16] = qHTS assay to identify small molecule agonists of the estrogen receptor alpha (ER-alpha) signaling pathway in the presence of an antagonist - cell viability counter screen (AID 1259386);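 note: series mostly up to about 92 µM; cells exposed to compounds for 22 h at 37 °C before the viability read; nearly all actives have a fitted effect of over 30% in size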
Method in brief: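 Fluorescent CellTiter-Fluor viability signal from VM7Luc4E2 cells, with the reagent added during the final hour of a 22hr compound exposure at 37C in the presence of 10.0nM ICI-182,780.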

[17] = target: Progesterone receptor (Homo sapiens) (UniProt P06401); assay: qHTS assay to identify small molecule agonists of the progesterone receptor (PR) signaling pathway (AID 1346784; calls by dose curve; note: nearly all actives have a fitted effect of over 30% in size)
Method in brief: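 Using charcoal-stripped serum (2%) to limit endogenous steroids, PR-UAS-bla HEK 293T cells received compounds for 16 hr at 37C after 6 hr plating; beta-lactamase FRET fluorescence was recorded following 2 hr substrate loading at room temperature.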

[18] = qHTS assay to identify small molecule phospholipidosis (PLD) inducers (AID 1259344; active = well fitted curve in the direction sought with a large enough effect; an effect the other way counts as inactive or inconclusive)
Method in brief: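 Quantitative HTS in HepG2: compound plus LipidTOX Red dye for 24 h, paraformaldehyde fixation with Hoechst 33342, widefield high-content imaging; amiodarone as positive and DMSO as negative control.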

[19] = target: Progesterone receptor (Homo sapiens) (UniProt P06401); assay: qHTS assay to identify small molecule antagonists of the progesterone receptor (PR) signaling pathway (AID 1346795; active = well fitted inhibition curve with a large enough effect in the signal ratio in the repeat runs, not every such curve was filed as active; the % refers to the signal ratio)
Method in brief: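 Inhibition of R5020-induced (1 nM final) beta-lactamase reporter signal in PR-UAS-bla HEK293T cells was scored by FRET fluorescence after overnight (16 hr) compound treatment.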

[20] = target: Androgen receptor (Homo sapiens) (UniProt P10275); assay: qHTS assay to identify small molecule agonists of the androgen receptor (AR) signaling pathway in the presence of an antagonist (AID 1259381; calls by dose curve; note: nearly all actives have a fitted effect of over 15% in size)
Method in brief: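 Here, 15-concentration compound series were pin-transferred onto MDA-kb2 MMTV-luciferase cells already dosed with nilutamide (3.0uM final). After 16hr at 37C, ONE-Glo was added and luminescence read 30min later at room temperature.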

Measured: Potency

Progesterone receptor (Homo sapiens), sequence (P06401 whole entry, looked up): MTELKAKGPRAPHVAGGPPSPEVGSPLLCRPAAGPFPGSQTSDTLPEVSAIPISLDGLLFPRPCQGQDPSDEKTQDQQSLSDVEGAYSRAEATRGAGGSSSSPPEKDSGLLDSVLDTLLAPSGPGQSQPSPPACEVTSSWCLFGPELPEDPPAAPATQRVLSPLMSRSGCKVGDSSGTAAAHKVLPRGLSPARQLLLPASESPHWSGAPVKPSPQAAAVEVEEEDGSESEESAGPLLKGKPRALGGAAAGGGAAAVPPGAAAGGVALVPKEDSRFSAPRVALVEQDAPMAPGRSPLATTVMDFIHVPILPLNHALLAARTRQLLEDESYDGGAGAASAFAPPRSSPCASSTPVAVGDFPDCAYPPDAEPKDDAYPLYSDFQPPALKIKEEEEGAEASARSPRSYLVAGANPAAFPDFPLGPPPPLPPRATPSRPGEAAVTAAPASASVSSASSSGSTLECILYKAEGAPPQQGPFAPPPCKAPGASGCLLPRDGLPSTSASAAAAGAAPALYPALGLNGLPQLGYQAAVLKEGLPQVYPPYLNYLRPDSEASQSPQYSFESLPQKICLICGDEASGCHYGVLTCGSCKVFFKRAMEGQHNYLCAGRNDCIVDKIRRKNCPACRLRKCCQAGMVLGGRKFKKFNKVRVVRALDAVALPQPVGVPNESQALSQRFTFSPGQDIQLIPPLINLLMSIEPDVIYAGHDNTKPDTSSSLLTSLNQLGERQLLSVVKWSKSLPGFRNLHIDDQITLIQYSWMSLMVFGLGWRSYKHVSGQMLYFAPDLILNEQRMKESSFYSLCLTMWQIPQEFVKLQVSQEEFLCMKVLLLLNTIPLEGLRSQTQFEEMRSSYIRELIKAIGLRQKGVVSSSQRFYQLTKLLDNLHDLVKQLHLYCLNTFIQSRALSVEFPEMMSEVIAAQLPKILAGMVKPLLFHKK
Thyrotropin receptor (Homo sapiens), sequence (P16473 whole entry, looked up): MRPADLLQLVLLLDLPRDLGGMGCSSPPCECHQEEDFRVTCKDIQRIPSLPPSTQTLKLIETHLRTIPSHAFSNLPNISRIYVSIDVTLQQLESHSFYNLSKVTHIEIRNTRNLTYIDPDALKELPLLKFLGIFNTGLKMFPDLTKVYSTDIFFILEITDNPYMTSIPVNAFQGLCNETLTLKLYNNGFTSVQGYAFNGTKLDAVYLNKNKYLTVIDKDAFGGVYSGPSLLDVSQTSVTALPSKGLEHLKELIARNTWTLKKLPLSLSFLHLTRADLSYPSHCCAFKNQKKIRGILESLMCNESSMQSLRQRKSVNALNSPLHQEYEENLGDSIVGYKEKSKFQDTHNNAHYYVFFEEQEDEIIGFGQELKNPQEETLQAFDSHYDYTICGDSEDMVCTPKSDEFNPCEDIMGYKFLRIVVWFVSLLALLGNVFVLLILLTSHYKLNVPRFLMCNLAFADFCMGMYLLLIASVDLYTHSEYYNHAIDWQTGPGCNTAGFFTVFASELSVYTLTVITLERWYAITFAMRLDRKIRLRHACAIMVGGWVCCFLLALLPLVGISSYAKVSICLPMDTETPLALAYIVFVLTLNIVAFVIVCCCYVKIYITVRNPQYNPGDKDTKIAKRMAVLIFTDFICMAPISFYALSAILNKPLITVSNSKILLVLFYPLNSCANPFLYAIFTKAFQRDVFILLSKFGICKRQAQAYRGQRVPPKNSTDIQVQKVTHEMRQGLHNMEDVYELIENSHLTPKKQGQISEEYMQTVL
Estrogen receptor beta (Homo sapiens), sequence (Q92731 whole entry, looked up): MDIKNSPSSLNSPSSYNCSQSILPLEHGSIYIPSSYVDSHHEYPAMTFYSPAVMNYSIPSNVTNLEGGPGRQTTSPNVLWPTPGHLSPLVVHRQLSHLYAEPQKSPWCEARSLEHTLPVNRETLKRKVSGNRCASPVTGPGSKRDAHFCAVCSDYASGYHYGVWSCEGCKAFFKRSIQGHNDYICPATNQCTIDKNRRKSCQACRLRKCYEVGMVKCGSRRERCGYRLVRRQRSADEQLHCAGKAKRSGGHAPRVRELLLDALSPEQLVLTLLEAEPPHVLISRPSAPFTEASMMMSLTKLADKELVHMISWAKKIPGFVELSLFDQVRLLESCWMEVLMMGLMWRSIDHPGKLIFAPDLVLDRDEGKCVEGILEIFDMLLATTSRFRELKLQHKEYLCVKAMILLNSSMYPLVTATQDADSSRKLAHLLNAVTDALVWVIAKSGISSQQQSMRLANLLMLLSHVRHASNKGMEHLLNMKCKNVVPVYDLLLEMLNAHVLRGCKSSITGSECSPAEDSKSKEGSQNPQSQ
Estrogen receptor (Homo sapiens), sequence (P03372 whole entry, looked up): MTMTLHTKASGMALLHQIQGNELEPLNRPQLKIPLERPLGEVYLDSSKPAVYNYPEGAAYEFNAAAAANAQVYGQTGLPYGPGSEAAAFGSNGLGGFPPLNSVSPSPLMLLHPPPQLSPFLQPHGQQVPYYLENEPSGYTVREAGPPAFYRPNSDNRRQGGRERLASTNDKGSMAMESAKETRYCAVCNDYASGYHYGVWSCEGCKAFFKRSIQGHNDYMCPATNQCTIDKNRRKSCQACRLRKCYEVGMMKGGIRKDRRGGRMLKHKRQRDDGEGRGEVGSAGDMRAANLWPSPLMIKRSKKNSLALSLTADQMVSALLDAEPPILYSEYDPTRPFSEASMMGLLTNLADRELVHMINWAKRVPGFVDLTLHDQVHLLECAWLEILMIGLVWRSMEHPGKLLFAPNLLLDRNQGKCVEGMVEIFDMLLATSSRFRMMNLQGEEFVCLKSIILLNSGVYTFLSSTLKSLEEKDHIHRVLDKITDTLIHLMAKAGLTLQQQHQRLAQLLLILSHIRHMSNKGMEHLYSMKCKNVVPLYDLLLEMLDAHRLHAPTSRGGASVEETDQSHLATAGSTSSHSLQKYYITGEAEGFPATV
Androgen receptor (Homo sapiens), sequence (P10275 whole entry, looked up): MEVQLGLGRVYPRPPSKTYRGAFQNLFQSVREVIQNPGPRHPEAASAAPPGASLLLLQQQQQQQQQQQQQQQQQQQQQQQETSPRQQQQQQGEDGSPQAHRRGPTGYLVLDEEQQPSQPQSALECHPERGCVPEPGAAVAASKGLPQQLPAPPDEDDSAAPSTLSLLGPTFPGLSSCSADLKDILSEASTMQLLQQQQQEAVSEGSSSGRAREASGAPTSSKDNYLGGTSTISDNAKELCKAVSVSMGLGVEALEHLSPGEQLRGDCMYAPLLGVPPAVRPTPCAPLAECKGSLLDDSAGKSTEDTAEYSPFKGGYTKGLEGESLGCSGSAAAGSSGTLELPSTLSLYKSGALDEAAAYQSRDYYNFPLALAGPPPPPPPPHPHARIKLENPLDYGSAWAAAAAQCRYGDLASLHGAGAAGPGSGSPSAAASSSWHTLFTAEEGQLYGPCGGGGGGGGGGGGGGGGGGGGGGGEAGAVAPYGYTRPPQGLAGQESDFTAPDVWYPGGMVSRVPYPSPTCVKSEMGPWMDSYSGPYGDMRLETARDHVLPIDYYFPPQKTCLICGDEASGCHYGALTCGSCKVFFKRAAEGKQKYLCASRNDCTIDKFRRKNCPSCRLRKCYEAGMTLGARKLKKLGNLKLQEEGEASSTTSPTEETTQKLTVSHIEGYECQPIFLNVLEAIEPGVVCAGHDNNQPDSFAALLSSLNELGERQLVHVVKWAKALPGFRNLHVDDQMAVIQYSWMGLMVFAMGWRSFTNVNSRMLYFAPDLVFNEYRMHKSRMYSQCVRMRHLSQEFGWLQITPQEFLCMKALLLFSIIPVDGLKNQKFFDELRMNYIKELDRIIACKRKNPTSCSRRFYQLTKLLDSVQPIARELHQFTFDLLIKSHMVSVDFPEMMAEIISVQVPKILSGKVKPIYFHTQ

CCCCOC(=O)c1ccccc1C(=O)OCCCC
not listed: [18] | [19] | [20]
inactive: all other assays above

C#CCN(C)[C@H](C)Cc1ccccc1
not listed: [20]
inactive: all other assays above

COC(=O)NC(=S)Nc1ccccc1NC(=S)NC(=O)OC
not listed: [18] | [20]
inactive: all other assays above

O=[N+]([O-])c1ccc([As](=O)(O)O)cc1
not listed: [7] | [8] | [9] | [20]
inactive: all other assays above

CN(C)CCO
not listed: [20]
inactive: all other assays above

Nc1ccccc1C(=O)O
not listed: [7] | [20]
inactive: all other assays above

Cc1[nH]c(=O)n(C(C)(C)C)c(=O)c1Cl
not listed: [7] | [8] | [9] | [18]
inactive: all other assays above

O=c1[nH]c2ccccc2c(=O)o1
not listed: [7] | [8] | [9] | [18] | [20]
inactive: all other assays above
